High-throughput results from PubChem.
L929 necroptosis = L929 zVAD cell death inhibition; L929 zVAD necroptosis rescue, ATP luminescence, 24 h; with zVAD 60 µM; viability rescue, % at 10 µM; 0.38% of 220,000 active; AID 1377;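 active means activation, scaled between plate controls, above about 75%, limit read from the data; inactive means activation under that limit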;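 further: 0% = zVAD with DMSO and 100% = DMSO alone without zVAD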
HSF-1 act = increases HSF-1 driven luciferase reporter signal. NIH3T3-HGL HSF-1 luciferase reporter, MG132, 8 h; 100% = twice DMSO control signal. activation, % at 9 µM. 1.7% of 300,000 active. AID 504408;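 active means mean replicate activation of at least 50% with a set share of replicates each reaching 50%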;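 further: 0% = median of the neutral control wells and 100% = twice that signal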
Hsp70 act = transcriptional activators of Hsp70; HeLa Hsp70 promoter luciferase reporter, luminescence; scaled: vehicle 0, proteasome-inhibitor control 100%; 0.04% of 200,000 active; activation, % at 10 µM;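 active means activation above the mean across all tested compounds plus 3 SD, cutoff set per campaign, cut at about 5.5% in these data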;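 further: 100% = MG132 at 30 µM as the positive control and 0% = DMSO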
TNF necrop inh = TNF-alpha cell death inhibition in Jurkat FADD-/- cells; Jurkat FADD-/- TNF necroptosis rescue, ATP luminescence, 24 h; 0 = TNF only, 100 = no-TNF cells; activation (protection from cell death), % at 10 µM; 0.068% of 220,000 active; AID 463075;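 active means activation, meaning protection from cell death, of at least 50% relative to plate controls; inactive means activation below 50%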;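 further: necroptosis triggered by 40 ng/mL TNF-alpha added together with compound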
Numbers without * were called inactive; · = no result given. Only some compounds are listed: those with a hit (about 1.9% of all), similar ones and a draw of the others.

SMILES	L929 necroptosis	HSF-1 act	Hsp70 act	TNF necrop inh
CC(C(=O)Nc1ccccc1-c1ccccc1)N(C)Cc1nc2ccccc2c(=O)[nH]1 (centres undefined)	2	18	0	-7
Cn1c(SCC(=O)NC2CCCCCC2)nnc1-c1ccco1	·	9	·	·
COc1ccc(C/C(N)=N/OC(=O)c2cccs2)cc1	0	22	0	0
COc1ccc(NC(=O)C(Sc2nnc(-c3ccncc3)n2-c2ccccc2C)c2ccccc2)cc1Cl (centres undefined)	0	53*	0	-1
O=C(Cc1cccs1)Nc1cccc(-c2nc3cc4ccccc4cc3[nH]2)c1	16	74*	0	-9
Clc1ccc(N2CCN(c3cnc4ccccc4n3)CC2)cc1	0	46	1	1
N#CC(Cc1ccc(OC(F)F)cc1)c1nc2ccccc2[nH]1 (centres undefined)	0	59*	0	2
CCOC(=O)c1c(C)c(C(=O)Nc2ccc3c(c2)OCO3)c(C)n1C	5	71*	0	0
O=C(NCCc1ccc(Cl)cc1)c1ccc2nc[nH]c2c1	6	22	0	2
O=C(/C=C\c1ccco1)Nc1nc(-c2ccccc2)cs1	0	40	0	2
COc1cccc(CNC(=O)C2CCN(S(=O)(=O)c3ccc4c(c3)CC(C)N4C(C)=O)CC2)c1 (centres undefined)	·	9	·	·
COc1ccccc1C(=O)NCCC(=O)NC(C)c1ccc(-n2ccnc2)cc1 (centres undefined)	·	1	·	·
COc1ccc(/C=c2\s/c(=C\C(=O)C(C)(C)C)[nH]c2=O)cc1O	-1	64*	·	8
CCC(C)(C)NC(=O)C(c1ccncc1)N(C(=O)c1sc(C)nc1C)c1ccc(F)cc1 (centres undefined)	-2	-51	0	1
Cc1cccc(C)c1N1CCN(c2ccc3nnc(C(F)(F)F)n3n2)CC1	0	129*	0	-8
CCCN1C=CC(=C/C=C(\C#N)C(=O)OCC)C=C1	89*	16	0	3
CN(C)/C=C1/C(=O)N(c2ccc([N+](=O)[O-])cc2)N=C1c1ccccc1	1	56*	0	-1
COc1ccc(OC)c2sc(N3CCCCC3)nc12	1	20	0	-1
COc1ccc(/C=C(\C#N)C(=O)Nc2ccccn2)cc1	·	75*	·	·
O=C(O)c1ccccc1-c1csc(-c2ccccc2)n1	1	34	0	-1
Cn1cccc1Cc1nnc(SCC(=O)Nc2ccc3c(c2)OCO3)n1-c1ccc(F)cc1	0	18	0	1
C=CC[C@@H]1Cc2c(Br)ccc(Br)c2[C@@H](CC=C)N1	0	61*	0	1
O=C1c2ccccc2S(=O)(=O)N1CC1CC(c2ccccc2)=NO1 (centres undefined)	1	·	0	2
Cc1c(Cl)c(C(=O)NNC(=S)Nc2ccccc2)nn1C	1	16	0	-1
Cc1csc(NC(=O)C2CC(=O)N(c3ccc(C)c(C)c3)C2)n1 (centres undefined)	·	5	·	·
SMILES	L929 necroptosis	HSF-1 act	Hsp70 act	TNF necrop inh
CC(C)n1cc(/C=N/NC(=O)COc2cccc3cccnc23)c2ccccc21	8	78*	0	-4
O=C(CN(CC1CCCO1)C(=O)CNS(=O)(=O)c1ccc(F)cc1)NC1CCCCC1 (centres undefined)	·	-1	·	·
O=C(N/N=C/c1ccc(Cl)cc1)c1ccc2c(c1)OCO2	·	55*	·	·
O=C(CCN1C(=O)S/C(=C\C=C\c2ccccc2)C1=O)Nc1ccc(O)cc1	·	100*	·	·
Clc1ccc(SCc2nc3ccccc3[nH]2)cc1	0	56*	0	4
COC(=O)Nc1ccc(S(=O)(=O)NNC(=O)c2c(O)c3ccccc3n(C)c2=O)cc1	·	-11	·	·
Cc1ccnc(NC(=O)c2cc3ccccc3oc2=O)c1	1	67*	0	-1
N#CC(C#N)=C1C=CC=CN1/C(=C\c1ccco1)C(=O)c1ccc(Cl)cc1	0	·	0	-1
O=C(NCCCNC(=O)c1cnccn1)c1cccc(F)c1	·	5	·	·
CS(=O)(=O)N(CC(=O)Nc1ccc(CC#N)cc1)c1ccc(C23CC4CC(CC(C4)C2)C3)cc1	0	60*	0	-5
COc1ccc2cc(CN(Cc3ccco3)C(c3nnnn3C3CCCCC3)C(C)C)c(=O)[nH]c2c1 (centres undefined)	0	70*	-1	0
COc1cc(Cl)c(CC(=O)c2c[nH]c3ccccc23)cc1OC	1	62*	·	0
CC(C)(C)c1cc[n+](CC(=O)Nc2cc(C(F)(F)F)ccc2N2CCOCC2)cc1	2	-8	0	0
Cc1[nH]c2ccccc2c(=O)c1C(=O)/C=C/c1ccccc1	71	87*	·	-13
O=C(Cc1ccc(NC2=NC3CS(=O)(=O)CC3S2)cc1)N1CCN(c2ccc(F)cc2)CC1 (centres undefined)	·	-5	·	·
S=C(N/N=C/c1ccc(Br)cc1)N1CCCCC1	·	55*	·	·
